Numbering of substitutions follows the chain as printed.
Columns and labels:
Assay in all cases: PBM; 200 nM protein, PBS
Settings in all cases: dsDNA, one strand shown
[1] = target: T1, SIX6 (Homo sapiens, UniProt O95475 114-200, L167I)
T1 sequence: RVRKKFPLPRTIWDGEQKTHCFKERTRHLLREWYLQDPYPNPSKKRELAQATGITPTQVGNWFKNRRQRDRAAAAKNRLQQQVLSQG

[2] = target: T2, SIX6 (Homo sapiens, UniProt O95475 114-200, L143V)
T2 sequence: T1 sequence with L30V, I54L

[3] = target: T3, SIX6 (Homo sapiens, UniProt O95475 114-200, H141N)
T3 sequence: T1 sequence with H28N, I54L

[4] = target: T4, SIX6 (Homo sapiens, UniProt O95475 114-200, T165P)
T4 sequence: T1 sequence with T52P, I54L

[5] = target: T5, SIX6 (Homo sapiens, UniProt O95475 114-200, L167M)
T5 sequence: T1 sequence with I54M

[6] = target: T6, SIX6 (Homo sapiens, UniProt O95475 114-200, L143M)
T6 sequence: T1 sequence with L30M, I54L

[7] = target: T7, SIX6 (Homo sapiens, UniProt O95475 114-200, L143I)
T7 sequence: T1 sequence with L30I, I54L

[8] = target: T8, SIX6 (Homo sapiens, UniProt O95475 114-200, T165G)
T8 sequence: T1 sequence with T52G, I54L

[9] = target: T9, SIX6 (Homo sapiens, UniProt O95475 114-200, T139Q)
T9 sequence: T1 sequence with T26Q, I54L

[10] = target: T10, SIX6 (Homo sapiens, UniProt O95475 114-200, T165A)
T10 sequence: T1 sequence with T52A, I54L

[11] = target: T11, SIX6 (Homo sapiens, UniProt O95475 114-200, L167V)
T11 sequence: T1 sequence with I54V

[12] = target: T12, SIX6 (Homo sapiens, UniProt O95475 114-200)
T12 sequence: T1 sequence with I54L

[13] = target: T13, SIX6 (Homo sapiens, UniProt O95475 114-200, T165I)
T13 sequence: T1 sequence with T52I, I54L

[14] = target: HOXA2 (Homo sapiens, UniProt O43364 129-215, R185T)
[15] = target: HOXA2 (Homo sapiens, UniProt O43364 129-215, R185K)
[16] = target: HOXA2 (Homo sapiens, UniProt O43364 129-215, Y150S)
[17] = target: HOXA2 (Homo sapiens, UniProt O43364 129-215)
HOXA2 (Homo sapiens, UniProt O43364 129-215), sequence (O43364 129-215): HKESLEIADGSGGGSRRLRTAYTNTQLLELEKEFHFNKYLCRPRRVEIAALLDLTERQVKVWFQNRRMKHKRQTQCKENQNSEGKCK

HOXA2 (Homo sapiens, UniProt O43364 129-215, R185T), sequence (O43364 129-215 R185T): as the sequence (O43364 129-215) above, with R57T counted along it
HOXA2 (Homo sapiens, UniProt O43364 129-215, Y150S), sequence (O43364 129-215 Y150S): as the sequence (O43364 129-215) above, with Y22S counted along it
HOXA2 (Homo sapiens, UniProt O43364 129-215, R185K), sequence (O43364 129-215 R185K): as the sequence (O43364 129-215) above, with R57K counted along it

Sequence | binding signal [1] | binding signal [2] | binding signal [3] | binding signal [4] | binding signal [5] | binding signal [6] | binding signal [7] | binding signal [8] | binding signal [9] | binding signal [10] | binding signal [11] | binding signal [12] | binding signal [13] | binding signal [14] | binding signal [15] | binding signal [16] | binding signal [17]
CCACCCGC | 9.19 upbm affinity estimate (log intensity, higher = more binding, comparable within an allelic series) | 9.01 upbm affinity estimate (log intensity, higher = more binding, comparable within an allelic series) | 9.2 upbm affinity estimate (log intensity, higher = more binding, comparable within an allelic series) | 9.04 upbm affinity estimate (log intensity, higher = more binding, comparable within an allelic series) | 9.21 upbm affinity estimate (log intensity, higher = more binding, comparable within an allelic series) | 9.22 upbm affinity estimate (log intensity, higher = more binding, comparable within an allelic series) | 9.08 upbm affinity estimate (log intensity, higher = more binding, comparable within an allelic series) | 9.26 upbm affinity estimate (log intensity, higher = more binding, comparable within an allelic series) | 9.36 upbm affinity estimate (log intensity, higher = more binding, comparable within an allelic series) | 9.23 upbm affinity estimate (log intensity, higher = more binding, comparable within an allelic series) | 9.16 upbm affinity estimate (log intensity, higher = more binding, comparable within an allelic series) | 9.18 upbm affinity estimate (log intensity, higher = more binding, comparable within an allelic series) | 9.15 upbm affinity estimate (log intensity, higher = more binding, comparable within an allelic series) | – | – | – | –
CCCAGCCG | 9.06 upbm affinity estimate (log intensity, higher = more binding, comparable within an allelic series) | 8.82 upbm affinity estimate (log intensity, higher = more binding, comparable within an allelic series) | 9.12 upbm affinity estimate (log intensity, higher = more binding, comparable within an allelic series) | 8.84 upbm affinity estimate (log intensity, higher = more binding, comparable within an allelic series) | 9.01 upbm affinity estimate (log intensity, higher = more binding, comparable within an allelic series) | 8.87 upbm affinity estimate (log intensity, higher = more binding, comparable within an allelic series) | 8.92 upbm affinity estimate (log intensity, higher = more binding, comparable within an allelic series) | 9.07 upbm affinity estimate (log intensity, higher = more binding, comparable within an allelic series) | 9.24 upbm affinity estimate (log intensity, higher = more binding, comparable within an allelic series) | 9.06 upbm affinity estimate (log intensity, higher = more binding, comparable within an allelic series) | 8.98 upbm affinity estimate (log intensity, higher = more binding, comparable within an allelic series) | 9.03 upbm affinity estimate (log intensity, higher = more binding, comparable within an allelic series) | 9.05 upbm affinity estimate (log intensity, higher = more binding, comparable within an allelic series) | – | – | – | –
GCACGCCC | 8.91 upbm affinity estimate (log intensity, higher = more binding, comparable within an allelic series) | 8.8 upbm affinity estimate (log intensity, higher = more binding, comparable within an allelic series) | 8.92 upbm affinity estimate (log intensity, higher = more binding, comparable within an allelic series) | 8.82 upbm affinity estimate (log intensity, higher = more binding, comparable within an allelic series) | 8.88 upbm affinity estimate (log intensity, higher = more binding, comparable within an allelic series) | 8.84 upbm affinity estimate (log intensity, higher = more binding, comparable within an allelic series) | 8.88 upbm affinity estimate (log intensity, higher = more binding, comparable within an allelic series) | 8.97 upbm affinity estimate (log intensity, higher = more binding, comparable within an allelic series) | 8.92 upbm affinity estimate (log intensity, higher = more binding, comparable within an allelic series) | 8.91 upbm affinity estimate (log intensity, higher = more binding, comparable within an allelic series) | 8.87 upbm affinity estimate (log intensity, higher = more binding, comparable within an allelic series) | 8.94 upbm affinity estimate (log intensity, higher = more binding, comparable within an allelic series) | 8.8 upbm affinity estimate (log intensity, higher = more binding, comparable within an allelic series) | – | – | – | –
CTCGGGCC | 9.05 upbm affinity estimate (log intensity, higher = more binding, comparable within an allelic series) | 8.95 upbm affinity estimate (log intensity, higher = more binding, comparable within an allelic series) | 9.05 upbm affinity estimate (log intensity, higher = more binding, comparable within an allelic series) | 9.01 upbm affinity estimate (log intensity, higher = more binding, comparable within an allelic series) | 8.95 upbm affinity estimate (log intensity, higher = more binding, comparable within an allelic series) | 9.01 upbm affinity estimate (log intensity, higher = more binding, comparable within an allelic series) | 9.02 upbm affinity estimate (log intensity, higher = more binding, comparable within an allelic series) | 9.14 upbm affinity estimate (log intensity, higher = more binding, comparable within an allelic series) | 9.13 upbm affinity estimate (log intensity, higher = more binding, comparable within an allelic series) | 9.09 upbm affinity estimate (log intensity, higher = more binding, comparable within an allelic series) | 9.03 upbm affinity estimate (log intensity, higher = more binding, comparable within an allelic series) | 9.02 upbm affinity estimate (log intensity, higher = more binding, comparable within an allelic series) | 9.02 upbm affinity estimate (log intensity, higher = more binding, comparable within an allelic series) | – | – | – | –
GTATCATA | 11.5 upbm affinity estimate (log intensity, higher = more binding, comparable within an allelic series) | 10.5 upbm affinity estimate (log intensity, higher = more binding, comparable within an allelic series) | 11.5 upbm affinity estimate (log intensity, higher = more binding, comparable within an allelic series) | 9.93 upbm affinity estimate (log intensity, higher = more binding, comparable within an allelic series) | 10.8 upbm affinity estimate (log intensity, higher = more binding, comparable within an allelic series) | 11.2 upbm affinity estimate (log intensity, higher = more binding, comparable within an allelic series) | 10.6 upbm affinity estimate (log intensity, higher = more binding, comparable within an allelic series) | 11.5 upbm affinity estimate (log intensity, higher = more binding, comparable within an allelic series) | 11.3 upbm affinity estimate (log intensity, higher = more binding, comparable within an allelic series) | 11.4 upbm affinity estimate (log intensity, higher = more binding, comparable within an allelic series) | 11.3 upbm affinity estimate (log intensity, higher = more binding, comparable within an allelic series) | 11.2 upbm affinity estimate (log intensity, higher = more binding, comparable within an allelic series) | 11.3 upbm affinity estimate (log intensity, higher = more binding, comparable within an allelic series) | – | – | – | –
CGCGTGGC | 9.04 upbm affinity estimate (log intensity, higher = more binding, comparable within an allelic series) | 8.85 upbm affinity estimate (log intensity, higher = more binding, comparable within an allelic series) | 9.07 upbm affinity estimate (log intensity, higher = more binding, comparable within an allelic series) | 8.86 upbm affinity estimate (log intensity, higher = more binding, comparable within an allelic series) | 8.92 upbm affinity estimate (log intensity, higher = more binding, comparable within an allelic series) | 8.96 upbm affinity estimate (log intensity, higher = more binding, comparable within an allelic series) | 8.93 upbm affinity estimate (log intensity, higher = more binding, comparable within an allelic series) | 9 upbm affinity estimate (log intensity, higher = more binding, comparable within an allelic series) | 9.1 upbm affinity estimate (log intensity, higher = more binding, comparable within an allelic series) | 8.98 upbm affinity estimate (log intensity, higher = more binding, comparable within an allelic series) | 8.96 upbm affinity estimate (log intensity, higher = more binding, comparable within an allelic series) | 8.97 upbm affinity estimate (log intensity, higher = more binding, comparable within an allelic series) | 9.02 upbm affinity estimate (log intensity, higher = more binding, comparable within an allelic series) | 7.16 upbm affinity estimate (log intensity, higher = more binding, comparable within an allelic series) | 10.4 upbm affinity estimate (log intensity, higher = more binding, comparable within an allelic series) | 10.3 upbm affinity estimate (log intensity, higher = more binding, comparable within an allelic series) | 7.31 upbm affinity estimate (log intensity, higher = more binding, comparable within an allelic series)
